Shown are actives, neighbours in structure and some others; about 3.3% of the full set was active somewhere.
VACV Venus inh: inhibitors of vaccinia virus (Venus reporter); Vaccinia virus Venus reporter expression, fluorescence; Potency, µM (top dose mostly 36.5 µM), actives largely listed as inhibitors; 330,000 compounds, 0.46% hits; AID 720580; calls by dose curve; tested in A549 cells; note: nearly all actives have a fitted effect of over 30% in size
Vaccinia mCherry: vaccinia inhibition (mCherry reporter); 310,000 compounds, 0.63% hits; AID 720579; Vaccinia virus mCherry reporter infection, fluorescence; Potency, µM (doses to about 36.5 µM), most hits filed as inhibitors; calls by dose curve; tested in A549 cells; note: nearly all actives have a fitted effect of over 35% in size
HCV inhibitor: inhibitors of hepatitis C virus infection. Huh7.5.1 HCVcc-Cre infection, luciferase reporter, 44 h. Potency, µM (series often up to 41.8 µM), usual class: inhibitors. 340,000 compounds, 3.4% hits; active = well fitted inhibition curve with a large enough effect; inconclusive = small, poorly fitted or top-dose-only effect, or another doubt; inactive = no such curve, though single readings can be large or run the other way
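A cell-based infection assay in which seeded cells (1,000 per well) receive test compound after 4 h, are inoculated with HCVcc-Cre at approximately 0.5 moi, and are incubated 44 h before luminescence detection.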
Each line names hits and unclear results; the compound was inactive in the other large screens.

Cc1[nH]n2c(=O)cc(-c3ccc(Cl)cc3)nc2c1-c1ccccc1	VACV Venus inh inconclusive, Vaccinia mCherry 8.9µM (no result: HCV inhibitor)
CC(C)(C)c1ccc(/C=N/Nc2ccc(C(=O)O)cc2)cc1	VACV Venus inh inconclusive, Vaccinia mCherry inconclusive
CCc1cc(/C(Cc2cscn2)=N\O)c(O)cc1O	none
COc1cc(/C=N/NC(=S)Nc2cccc(Cl)c2C)ccc1OCC(=O)N1CC(C)OC(C)C1 (stereo not drawn)	HCV inhibitor 11µM
CCc1ccc(C(=O)COC(=O)c2cc([N+](=O)[O-])ccc2N2CCOCC2)cc1	Vaccinia mCherry inconclusive, HCV inhibitor 1µM
O=C(N/N=C/c1cccc(O)c1)c1ccc(COc2ccccc2Br)cc1	HCV inhibitor inconclusive
O=C(COc1ccccc1Cl)Nc1ccc(N2CCN(C(=O)c3ccccc3)CC2)cc1	HCV inhibitor 5µM (no result: VACV Venus inh, Vaccinia mCherry)
O=C(N/N=C/c1ccc2c(c1)OCO2)c1ccc2c(c1)OCCO2	Vaccinia mCherry inconclusive
COc1cccc(CCn2c(N)cc(=O)[nH]c2=S)c1OC	none (no result: HCV inhibitor)
Cc1cc(C)c(C(=O)/C=C/c2ccc(C(C)C)cc2)c(=O)[nH]1	VACV Venus inh inconclusive, Vaccinia mCherry 5µM
COc1ccc(Oc2nc3c(c(=O)n(C)c(=O)n3C)n2Cc2ccccc2Cl)cc1	none (no result: HCV inhibitor)
COc1ccc(NS(=O)(=O)c2c(C)nc3scc(C)n3c2=O)cc1	none (no result: HCV inhibitor)
COC(=O)C1=CN(c2ccc(C(C)(C)C)cc2)C(N)=C(C#N)C1c1cccc2ccccc12 (stereo not drawn)	Vaccinia mCherry 8.9µM (no result: HCV inhibitor)
Cc1cccc(C(=O)OC(C)C(=O)N2CCN(Cc3ccccc3)CC2)c1 (stereo not drawn)	none
COc1ccc(NC(=O)CN2c3cccc4cccc(c34)S2(=O)=O)c(OC)c1	HCV inhibitor inconclusive
O=C(Nc1cc(Cl)c(Cl)cc1Cl)c1cccnc1	none (no result: VACV Venus inh, Vaccinia mCherry)
O=C(CCC(=O)N1CC2CCCN2c2ccccc21)NCc1cccc(Cl)c1 (stereo not drawn)	none (no result: HCV inhibitor)
CC(=O)Nc1ccc(NC(=O)c2ccc(COc3ccc(Cl)cc3Cl)o2)cc1	none (no result: HCV inhibitor)
CCOc1ccc(C=Nc2ccc(/C=C/c3ccnc4ccccc34)cc2)cc1OCC	none (no result: HCV inhibitor)
COc1ccc(Cl)cc1NC(=O)c1sc(-n2nc(C)c(Cc3ccccc3)c2C)nc1C	none (no result: HCV inhibitor)
CCCCc1nc(N2CCN(C(=O)c3ccco3)CC2)c(C#N)c2c1CCCC2	HCV inhibitor 14.1µM (no result: VACV Venus inh, Vaccinia mCherry)
OC(COc1ccccc1)Cn1c2ccccc2c2ccccc21 (stereo not drawn)	Vaccinia mCherry inconclusive, HCV inhibitor inconclusive
COc1ccccc1-c1cc2c(c(OC)c1)OCCN(C(=O)Cn1nc(-c3ccccc3)c3ccccc3c1=O)C2	none (no result: HCV inhibitor)
COc1ccc(N(C(=O)c2cc(OC)c(OC)c(OC)c2)S(=O)(=O)c2ccc(C)cc2)cc1	none (no result: HCV inhibitor)
Cc1ccccc1OC(C)C(=O)NCCNC(=O)C(C)Oc1ccccc1C (stereo not drawn)	none (no result: HCV inhibitor)
CC(=O)c1ccc(NC(=O)COCc2cc(-c3ccc(F)cc3)on2)cc1	none (no result: HCV inhibitor)
Oc1ccc(C2=NN(c3ccccc3)C(c3ccc(F)cc3)C2)cc1 (stereo not drawn)	VACV Venus inh inconclusive, HCV inhibitor 10µM
O=C(Nc1ccc(NC(=O)c2cccs2)cc1)c1ccc(Cl)cc1	none (no result: HCV inhibitor)
Cc1nc2ccc(NC(=O)c3ccc(Cl)c(NC(=O)c4cccs4)c3)cc2s1	HCV inhibitor 10µM (no result: Vaccinia mCherry)
CSc1ccc(CCNC(=O)CCn2c(=O)c3cccn3c3cccnc32)cc1	none (no result: HCV inhibitor)
Cc1oc(-c2ccc(Cl)cc2)nc1CN1CCC(C(=O)NCCCN2CCOCC2)CC1	HCV inhibitor 8.91µM (no result: VACV Venus inh, Vaccinia mCherry)
Cc1ccccc1OCC(O)CNC1CCC(NCC(O)COc2ccccc2C)CC1 (stereo not drawn)	VACV Venus inh 10µM, Vaccinia mCherry 3.16µM, HCV inhibitor inconclusive
COC(=O)CSc1cccc2c1C(=O)CC2c1ccccc1 (stereo not drawn)	none
Cn1cnc([N+](=O)[O-])c1Oc1cccc(O)c1	VACV Venus inh inconclusive, Vaccinia mCherry inconclusive
O=C(C1=C[C@H](c2ccccc2)C[C@H](OCCCCO)O1)N1CCOCC1	none
CC(=O)Oc1ccc(C(=O)Nc2ccc(C3(C#N)CCCC3)cc2)cc1	HCV inhibitor 14µM (no result: VACV Venus inh, Vaccinia mCherry)
Cc1cc(-n2c(C)cc(C(=O)CSc3nnc4sc5ccccc5n34)c2C)no1	none
O=C(NCc1nnc2n1CCN(Cc1ccccc1C(F)(F)F)CC2)c1ccncc1	none (no result: HCV inhibitor)
C=CCn1c2ccccc2c(=O)c2cc(C#CC3(O)CCCCC3)ccc21	VACV Venus inh inconclusive, HCV inhibitor 10µM
CC1(c2ccc(Cl)cc2)NC(=O)N(CC(=O)Nc2ccc(N3CCCCC3)cc2)C1=O (stereo not drawn)	none
O=C(CCCC1=NS(=O)(=O)c2ccccc2N1)N1CCN(c2ccccc2)CC1	none (no result: VACV Venus inh, Vaccinia mCherry)
CCOc1ccc(CCNC(=O)CCS(=O)(=O)c2ccc(Cl)cc2)cc1OCC	none
CCN(CC)c1ccc(NC(=O)CCS(=O)(=O)c2cc3c(cc2Cl)NC(=O)CO3)c(C)c1	none (no result: HCV inhibitor)
Cc1ccc2c(C(=O)CNc3nccs3)c[nH]c2c1	none (no result: HCV inhibitor)
CC1(C)CC(CCC(=O)Nc2ccc(S(N)(=O)=O)cc2)C(=O)O1 (stereo not drawn)	none (no result: VACV Venus inh, Vaccinia mCherry)
CCOC(=O)c1sc(NC(=O)CSc2nc3ccccc3o2)c(C(=O)OCC)c1C	none
COc1ccc(C(C(=O)NC2CCCCC2)N(C(=O)c2snc(C(N)=O)c2N)c2ccc(OC)cc2OC)cc1 (stereo not drawn)	HCV inhibitor 8.91µM
O=C(CSc1nnc(COc2cccc3cccnc23)o1)c1ccc(F)cc1	HCV inhibitor 10µM
Cc1cc2n(n1)C(c1cccs1)Nc1ccccc1-2 (stereo not drawn)	HCV inhibitor 2.8µM
COc1ccc(OCC(=O)Nc2nc(-c3ccc(Br)cc3)ns2)cc1	none (no result: HCV inhibitor)
CCOc1ccc(C(=O)COC(=O)c2cccc(-n3cnnn3)c2)cc1	none
O=C1C(Nc2ccccc2)=C/C(=N/S(=O)(=O)c2cccs2)c2ccccc21	VACV Venus inh 10µM, Vaccinia mCherry 8.91µM, HCV inhibitor 3.98µM
COc1ccc(CNC(=O)Cc2c(C)c3c(cc(C)c4c(C)c(C)oc43)oc2=O)cc1OC	none (no result: HCV inhibitor)
COCCCNC(=S)Nc1cc2oc3ccccc3c2cc1OC	VACV Venus inh inconclusive, Vaccinia mCherry inconclusive, HCV inhibitor 8.9µM
Nn1c(SCC(=O)NCC2CCCO2)nnc1-c1ccco1 (stereo not drawn)	none
CCCc1cc(=O)[nH]c(SCc2nc(-c3ccc(OCC)cc3)no2)n1	none (no result: HCV inhibitor)
CCOC(=O)CCc1c(C)c2ccc(O)cc2oc1=O	none
